From PubChem BioAssay AID1159580 (chemical genetic matrix, 2015)
About 2,000 (36%) of roughly 5,500 compounds were called active. Another 18% or so got no clear call; they are omitted. Cut-off read from the data, not from the text of the source: active = normalized growth mostly below about 0.91 (no sharp cut-off); inconclusive = no clear call, values can overlap the other calls; inactive = mostly above about 0.92. This is one part of the list.

Experiment: chemical genetic growth profiling, strain panel (AID 1159580);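 note: tested at 20 µM; growth read once vehicle control cultures reached saturation at 30 °C; 1 = growth at the plate median or of vehicle wells; lower values mean less growth of the strain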
Conditions: S. cerevisiae deletion strains, growth OD
[1] = locus YHR030C, strain SLT2, active compounds read low
[2] = locus YJL095W, strain BCK1, active compounds read low

Measured: normalized growth

CC(=O)O[C@@H]1CC2C(C)(C)[C@H](O)CC[C@]2(C)C2CC[C@@]3(C)[C@H](c4ccoc4)OC(=O)[C@H]4O[C@]43[C@@]21C (stereo partly specified)
inactive: locus YAL013W, strain DEP1, active compounds read low 1.01 | locus YBR021W, strain FUR4, active compounds read low 0.971 | locus YBR229C, strain ROT2, active compounds read low 0.996 | locus YCL029C, strain bik1, active compounds read low 0.997 | locus YDL035C, strain GPR1, active compounds read low 0.983 | locus YDL074C, strain BRE1, active compounds read low 0.994 | locus YDL101C, strain DUN1, active compounds read low 1.02 | locus YDL134C, strain PPH21, active compounds read low 0.982 | locus YDL185W, strain tfp1, active compounds read low 1.02 | locus YDL192W, strain arf1, active compounds read low 0.999 | locus YDR101C, strain arx1, active compounds read low 0.993 | locus YDR150W, strain NUM1, active compounds read low 1 | locus YDR162C, strain NBP2, active compounds read low 1.01 | locus YDR318W, strain mcm21, active compounds read low 1.02 | locus YDR388W, active compounds read low 1.01 | locus YDR502C, strain sam2, active compounds read low 1.02 | locus YEL061C, strain CIN8, active compounds read low 1.01 | locus YER110C, active compounds read low 1.03 | locus YER155C, strain BEM2, active compounds read low 1.01 | locus YER167W, strain BCK2, active compounds read low 1.01 | locus YGL078C, strain dbp3, active compounds read low 1.04 | locus YGL086W, strain mad1, active compounds read low 1.02 | locus YGL248W, strain PDE1, active compounds read low 1.02 | locus YGR078C, strain PAC10, active compounds read low 1.05 | locus YGR135W, strain pre9, active compounds read low 1.06 | locus YGR252W, strain gcn5, active compounds read low 1.03 | [1] 1.01 | locus YHR079C, strain IRE1 (second series), active compounds read low 1.01 | locus YHR094C, strain hxt1, active compounds read low 1.01 | locus YHR129C, strain ARP1, active compounds read low 1 | locus YHR200W, strain rpn10, active compounds read low 1.01 | locus YIL066C, strain RNR3, active compounds read low 0.984 | locus YIL073C, strain SPO22, active compounds read low 1.03 | locus YIL125W, strain kgd1, active compounds read low 1.01 | locus YIR030C, strain dcg1, active compounds read low 1.01 | [2] 1.03 | locus YJL134W, strain LCB3, active compounds read low 1.01 | locus YJL168C, strain set2, active compounds read low 1.02 | locus YJL187C, strain SWE1 (second series), active compounds read low 1.03 | locus YKL009W, strain mrt4, active compounds read low 0.996 | locus YKL068W, active compounds read low 0.996 | locus YKL085W, strain MDH1 (second series), active compounds read low 1.01 | locus YKL085W, strain MDH1, active compounds read low 1.01 | locus YKR001C, strain vps1, active compounds read low 1.01 | locus YLR039C, strain RIC1, active compounds read low 1.07 | locus YLR058C, strain SHM2, active compounds read low 1.01 | locus YLR102C, strain apc9, active compounds read low 1.01 | locus YLR262C, strain YPT6, active compounds read low 1.13 | locus YLR268W, strain sec22, active compounds read low 0.975 | locus YLR342W, strain FKS1 (second series), active compounds read low 1.02 | locus YLR371W, strain rom2, active compounds read low 1.01 | locus YLR418C, strain cdc73, active compounds read low 1.02 | locus YML016C, strain PPZ1, active compounds read low 1.01 | locus YML032C, strain rad52, active compounds read low 0.978 | locus YML124C, strain tub3, active compounds read low 1.02 | locus YMR078C, strain ctf18, active compounds read low 1.01 | locus YMR223W, strain ubp8, active compounds read low 1 | locus YMR307W, strain GAS1, active compounds read low 1.09 | locus YNL067W, strain RPL9B, active compounds read low 1.04 | locus YNL153C, strain GIM3, active compounds read low 1.04 | locus YNL233W, strain BNI4, active compounds read low 1.02 | locus YNL250W, strain rad50, active compounds read low 1.04 | locus YNL271C, strain bni1, active compounds read low 1.03 | locus YNL298W, strain CLA4, active compounds read low 1.01 | locus YNL307C, strain MCK1, active compounds read low 1.02 | locus YNR052C, strain pop2, active compounds read low 1.04 | locus YOL006C, strain TOP1, active compounds read low 1.01 | locus YOL012C, strain htz1 0.714 | locus YOL147C, strain pex11, active compounds read low 1.01 | locus YOR061W, strain CKA2, active compounds read low 1 | locus YOR069W, strain VPS5, active compounds read low 1.01 | locus YOR136W, strain idh2, active compounds read low 1.01 | locus YOR144C, strain elg1, active compounds read low 1.01 | locus YOR184W, strain ser1, active compounds read low 0.993 | locus YOR316C, strain cot1, active compounds read low 1.02 | locus YPL241C, strain CIN2, active compounds read low 1.01 | locus YPR119W, strain clb2, active compounds read low 1.01 | locus YPR141C, strain kar3, active compounds read low 1 | locus YPR163C, strain tif3, active compounds read low 1.02 | locus YPR167C, strain met16, active compounds read low 1.02 | strain wtn01, active compounds read low 0.984

CC(=O)O[C@@H]1CC2C(C)(C)[C@H](O)C=C[C@]2(C)C2CC[C@@]3(C)[C@H](c4ccoc4)OC(=O)C4OC43[C@@]21C (stereo partly specified)
inactive: locus YAL021C, strain ccr4, active compounds read low 1.02 | locus YAL026C, strain drs2, active compounds read low 1.03 | locus YAL030W, strain snc1, active compounds read low 1.01 | locus YBL061C, strain skt5, active compounds read low 1.02 | locus YBR009C, strain hhf1, active compounds read low 1.02 | locus YBR023C, strain chs3, active compounds read low 1.03 | locus YBR171W, strain sec66, active compounds read low 1.01 | locus YBR231C, strain swc5, active compounds read low 1.02 | locus YBR279W, strain paf1, active compounds read low 1.02 | locus YCL011C, strain gbp2, active compounds read low 1.02 | locus YCL016C, strain dcc1, active compounds read low 1.02 | locus YCL061C, strain MRC1, active compounds read low 1.01 | locus YCL069W, strain vba3, active compounds read low 1.02 | locus YCR088W, strain abp1, active compounds read low 1.02 | locus YDL005C, strain med2, active compounds read low 1.01 | locus YDL040C, strain nat1, active compounds read low 1.02 | locus YDR001C, strain nth1, active compounds read low 1.01 | locus YDR069C, strain doa4, active compounds read low 1.04 | locus YDR137W, strain rgp1, active compounds read low 1.03 | locus YDR159W, strain sac3, active compounds read low 1.03 | locus YDR195W, strain ref2 1.06 | locus YDR297W, strain sur2, active compounds read low 1.01 | locus YDR334W, strain swr1, active compounds read low 1.02 | locus YDR335W, strain msn5, active compounds read low 1.02 | locus YDR392W, strain spt3, active compounds read low 0.963 | locus YEL003W, strain gim4, active compounds read low 1.02 | locus YEL037C, strain rad23, active compounds read low 1.02 | locus YEL061C, strain CIN8 (second series), active compounds read low 1.01 | locus YER015W, strain faa2, active compounds read low 1.02 | locus YER016W, strain bim1, active compounds read low 1.02 | locus YER111C, strain swi4, active compounds read low 1.02 | locus YER155C, strain BEM2 (second series), active compounds read low 1.03 | locus YFR010W, strain ubp6, active compounds read low 1.03 | locus YGL167C, strain pmr1, active compounds read low 1.02 | locus YGL173C, strain kem1, active compounds read low 1.02 | locus YGL227W, strain vid30, active compounds read low 1.02 | locus YGL240W, strain doc1, active compounds read low 1.02 | locus YGL253W, strain hxk2, active compounds read low 1.01 | locus YHR013C, strain ard1, active compounds read low 1.04 | locus YHR027C, strain rpn1, active compounds read low 1.02 | [1] 0.999 | locus YHR079C, strain IRE1, active compounds read low 0.99 | locus YHR142W, strain chs7, active compounds read low 1.02 | locus YJL092W, strain hpr5, active compounds read low 1.02 | locus YJL095W, strain BCK1 (second series), active compounds read low 1.02 | [2] 1 | locus YJL115W, strain asf1, active compounds read low 1.02 | locus YJL129C, strain trk1, active compounds read low 1.04 | locus YJL154C, strain vps35, active compounds read low 1.01 | locus YJL164C, strain tpk1, active compounds read low 0.998 | locus YJL166W, strain qcr8, active compounds read low 1.01 | locus YJL187C, strain SWE1, active compounds read low 1.01 | locus YJR066W, strain TOR1, active compounds read low 0.963 | locus YKL160W, strain elf1, active compounds read low 1.01 | locus YKR026C, strain gcn3, active compounds read low 0.998 | locus YKR091W, strain srl3, active compounds read low 1.02 | locus YLL001W, strain dnm1, active compounds read low 1.01 | locus YLL026W, active compounds read low 1.02 | locus YLL041C, strain sdh2, active compounds read low 1.01 | locus YLR027C, strain aat2, active compounds read low 1.01 | locus YLR113W, strain HOG1, active compounds read low 0.95 | locus YLR221C, strain rsa3, active compounds read low 1.01 | locus YLR258W, strain gsy2, active compounds read low 1.02 | locus YLR262C, strain YPT6 (second series), active compounds read low 1.02 | locus YLR320W, strain mms22, active compounds read low 1.01 | locus YLR342W, strain FKS1, active compounds read low 1.03 | locus YLR357W, strain rsc2, active compounds read low 1.03 | locus YLR370C, strain arc18, active compounds read low 1.02 | locus YLR384C, strain iki3, active compounds read low 1.02 | locus YML120C, strain ndi1, active compounds read low 1.02 | locus YMR058W, strain fet3, active compounds read low 1.02 | locus YMR125W, strain sto1, active compounds read low 1.03 | locus YMR129W, active compounds read low 1.01 | locus YMR205C, strain PFK2, active compounds read low 1.02 | locus YMR231W, strain pep5, active compounds read low 1.02 | locus YNL071W, strain lat1, active compounds read low 1.02 | locus YNL183C, strain NPR1, active compounds read low 0.955 | locus YNL209W, strain ssb2, active compounds read low 1.02 | locus YNL248C, strain rpa49, active compounds read low 1.01 | locus YNL322C, strain KRE1 (second series), active compounds read low 1.02 | locus YNR049C, strain mso1, active compounds read low 1.02 | locus YOR001W, strain rrp6, active compounds read low 1.01 | locus YOR070C, strain gyp1, active compounds read low 1.02 | locus YOR080W, strain dia2, active compounds read low 1.03 | locus YOR083W, strain WHI5, active compounds read low 1 | locus YOR106W, strain vam3, active compounds read low 1.01 | locus YOR231W, strain MKK1, active compounds read low 0.945 | locus YOR265W, strain rbl2, active compounds read low 1.02 | locus YOR270C, strain vph1, active compounds read low 1.04 | locus YOR290C, strain snf2, active compounds read low 0.982 | locus YPL051W, strain arl3, active compounds read low 1 | locus YPL078C, strain atp4, active compounds read low 1.01 | locus YPL106C, strain sse1, active compounds read low 1.04 | locus YPL240C, strain hsp82, active compounds read low 1.02 | locus YPL256C, strain CLN2, active compounds read low 0.962
